About 7,900 targets were measured; listed, in parts, are those with a hit and a random draw of the rest. About 0.6% of all pairs of compound and target were hits. Values without a mark were called inactive.
Key:
Assay in all cases: log2 fold change, soluble protein after heating vs DMSO (PISA); higher = thermal stabilisation; K562 cells, 10 uM, 30 min; active = over 0.2 and 3.5 SD of the protein, either way, in both replicates (recomputed)
[1] = compound: Cc1ccc(NC(=O)c2ccc(CN3CC[C@H](N(C)C)C3)c(C(F)(F)F)c2)cc1Nc1nccc(-c2cncnc2)n1 [bafetinib]
In short: (§1)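 Quantification of soluble protein used TMTpro 16plex LC-MS/MS, with channel sums equalised. Samples were the supernatant after 21,000xg for 90 min of pooled aliquots from K562 cells (2×10^6 cells/mL) treated with 10 μM compound for 30 min, heated for 3 min over 48°C-58°C, and extracted in PBS with 0.5% NP-40 at 4°C. Values, from duplicates, describe thermal stability against control samples on a log2 fold-change scale.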

[2] = compound: Cc1cccc(CC(=O)N2CCc3c2ccc(-c2cn(C)c4ncnc(N)c24)c3F)n1
In short: as §1

[3] = compound: Cc1cn(-c2cc(NC(=O)c3ccc(C)c(Nc4nccc(-c5cccnc5)n4)c3)cc(C(F)(F)F)c2)cn1 [nilotinib]
In short: as §1

[4] = compound: Cc1nc(Nc2n[nH]c3c2CN(C(=O)N[C@H](CN(C)C)c2ccccc2)C3(C)C)c2sccc2n1
In short: as §1

[5] = compound: Cc1nc(Nc2ncc(C(=O)Nc3c(C)cccc3Cl)s2)cc(N2CCN(CCO)CC2)n1 [dasatinib]
In short: as §1

[6] = compound: Cc1ncc(-c2ccnc(Nc3ccc(S(C)(=O)=O)cc3)n2)n1C(C)C
In short: as §1

[7] = compound: Cn1cc(-c2ccc3c(c2)CCN3C(=O)Cc2cccc(C(F)(F)F)c2)c2c(N)ncnc21
In short: as §1

[8] = compound: Cn1cc(-c2ccc3nnc(C(F)(F)c4ccc5ncccc5c4)n3n2)cn1
In short: as §1

[9] = compound: Cn1cncc1[C@@](N)(c1ccc(Cl)cc1)c1ccc2c(c1)c(-c1cccc(Cl)c1)cc(=O)n2C [tipifarnib]
In short: as §1

[10] = compound: FC(F)(F)c1ccc(/C=C/c2nc(COc3ccc(CCCCn4ccnn4)cc3)co2)cc1 [mubritinib]
In short: as §1

[11] = compound: NC(=O)Nc1cc(-c2cccc(F)c2)sc1C(=O)N[C@H]1CCCNC1
In short: as §1

[12] = compound: NC(=O)c1cnc(N[C@@H]2CCCC[C@@H]2N)nc1Nc1cccc(-n2nccn2)c1
In short: as §1

[13] = compound: NC1(c2ccc(-c3nc4ccn5c(=O)[nH]nc5c4cc3-c3ccccc3)cc2)CCC1
In short: as §1

[14] = compound: NCC(=O)Nc1ccc(-n2nc(C(F)(F)F)cc2-c2ccc3c(ccc4ccccc43)c2)cc1
In short: as §1

[15] = compound: Nc1ccccc1NC(=O)c1ccc(CNC(=O)OCc2cccnc2)cc1 [entinostat]
In short: as §1

[16] = compound: O=C(CCCCCCC(=O)Nc1ccccc1)NO [vorinostat]
In short: as §1

[17] = compound: O=C(CCCCCCNC(=O)c1cnc(N(c2ccccc2)c2ccccc2Cl)nc1)NO [citarinostat]
In short: as §1

[18] = compound: O=C(O)c1ccc2c(c1)nc(Nc1cccc(Cl)c1)c1ccncc12 [silmitasertib]
In short: as §1

[19] = compound: O=C1NC(=O)C(c2cnc3ccccn23)=C1c1cn2c3c(cc(F)cc13)CN(C(=O)N1CCCCC1)CC2
In short: as §1

[20] = compound: c1cc(OCCN2CCCCC2)cc(-c2n[nH]c3ccc(-c4nnc[nH]4)cc23)c1
In short: as §1

UniProt Q9Y4E8, sequence (Q9Y4E8 whole entry, looked up): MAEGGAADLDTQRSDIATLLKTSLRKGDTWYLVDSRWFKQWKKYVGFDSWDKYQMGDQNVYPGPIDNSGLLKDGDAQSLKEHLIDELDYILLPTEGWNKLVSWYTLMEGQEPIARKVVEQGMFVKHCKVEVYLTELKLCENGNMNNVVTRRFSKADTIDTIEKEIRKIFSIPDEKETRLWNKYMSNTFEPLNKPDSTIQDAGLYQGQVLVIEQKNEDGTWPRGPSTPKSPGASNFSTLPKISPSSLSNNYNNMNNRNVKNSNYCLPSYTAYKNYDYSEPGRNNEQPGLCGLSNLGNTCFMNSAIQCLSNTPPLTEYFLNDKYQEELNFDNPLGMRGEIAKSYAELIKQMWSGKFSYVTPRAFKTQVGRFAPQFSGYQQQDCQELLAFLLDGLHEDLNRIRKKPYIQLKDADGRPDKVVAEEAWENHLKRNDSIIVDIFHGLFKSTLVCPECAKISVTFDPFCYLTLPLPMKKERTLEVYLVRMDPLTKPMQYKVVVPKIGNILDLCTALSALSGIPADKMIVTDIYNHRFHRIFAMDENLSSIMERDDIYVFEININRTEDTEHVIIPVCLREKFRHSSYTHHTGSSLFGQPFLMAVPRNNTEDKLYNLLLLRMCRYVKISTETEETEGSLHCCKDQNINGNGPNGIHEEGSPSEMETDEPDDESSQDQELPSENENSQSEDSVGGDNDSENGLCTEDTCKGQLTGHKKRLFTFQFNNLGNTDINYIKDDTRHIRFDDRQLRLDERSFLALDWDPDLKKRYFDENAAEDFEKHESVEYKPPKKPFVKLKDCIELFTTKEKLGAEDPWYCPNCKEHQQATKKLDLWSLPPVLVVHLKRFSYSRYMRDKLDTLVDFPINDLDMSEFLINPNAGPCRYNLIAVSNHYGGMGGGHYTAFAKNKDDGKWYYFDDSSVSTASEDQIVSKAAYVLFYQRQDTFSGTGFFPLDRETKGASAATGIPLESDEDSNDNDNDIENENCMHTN
UniProt O00220, sequence (O00220 whole entry, looked up): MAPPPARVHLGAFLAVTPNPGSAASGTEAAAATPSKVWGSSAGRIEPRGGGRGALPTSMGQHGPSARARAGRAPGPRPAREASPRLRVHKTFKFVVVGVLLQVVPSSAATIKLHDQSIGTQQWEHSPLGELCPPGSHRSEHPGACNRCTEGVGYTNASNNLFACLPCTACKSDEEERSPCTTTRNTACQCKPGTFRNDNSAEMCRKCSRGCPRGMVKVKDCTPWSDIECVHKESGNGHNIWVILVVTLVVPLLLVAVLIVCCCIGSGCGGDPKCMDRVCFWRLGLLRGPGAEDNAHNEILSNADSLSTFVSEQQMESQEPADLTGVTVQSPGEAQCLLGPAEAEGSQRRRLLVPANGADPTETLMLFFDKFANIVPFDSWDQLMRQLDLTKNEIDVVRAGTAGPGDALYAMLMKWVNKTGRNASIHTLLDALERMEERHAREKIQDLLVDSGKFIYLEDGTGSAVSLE
UniProt Q9H269, sequence (Q9H269 whole entry, looked up): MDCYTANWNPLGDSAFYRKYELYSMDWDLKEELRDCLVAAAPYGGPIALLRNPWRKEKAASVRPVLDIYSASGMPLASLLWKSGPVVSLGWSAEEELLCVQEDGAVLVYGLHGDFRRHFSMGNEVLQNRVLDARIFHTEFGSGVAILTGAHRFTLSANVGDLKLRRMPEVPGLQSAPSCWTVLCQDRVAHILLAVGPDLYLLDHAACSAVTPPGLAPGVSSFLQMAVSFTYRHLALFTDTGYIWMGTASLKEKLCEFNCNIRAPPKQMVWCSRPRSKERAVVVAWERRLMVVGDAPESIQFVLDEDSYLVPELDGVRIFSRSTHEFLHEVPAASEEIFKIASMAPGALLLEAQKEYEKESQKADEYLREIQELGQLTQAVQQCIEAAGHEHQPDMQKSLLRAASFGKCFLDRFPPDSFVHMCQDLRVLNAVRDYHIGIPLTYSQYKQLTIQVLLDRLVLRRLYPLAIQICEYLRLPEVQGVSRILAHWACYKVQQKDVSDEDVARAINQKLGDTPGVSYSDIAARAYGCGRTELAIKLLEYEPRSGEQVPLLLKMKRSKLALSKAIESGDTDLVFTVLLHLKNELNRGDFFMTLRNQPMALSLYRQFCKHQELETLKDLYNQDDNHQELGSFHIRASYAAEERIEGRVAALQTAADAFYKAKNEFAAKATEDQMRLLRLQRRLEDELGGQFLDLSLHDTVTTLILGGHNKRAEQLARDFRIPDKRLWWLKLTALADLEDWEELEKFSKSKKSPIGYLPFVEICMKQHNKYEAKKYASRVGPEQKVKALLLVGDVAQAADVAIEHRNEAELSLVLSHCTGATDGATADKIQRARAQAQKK
UniProt Q5VIR6, sequence (Q5VIR6 whole entry, looked up): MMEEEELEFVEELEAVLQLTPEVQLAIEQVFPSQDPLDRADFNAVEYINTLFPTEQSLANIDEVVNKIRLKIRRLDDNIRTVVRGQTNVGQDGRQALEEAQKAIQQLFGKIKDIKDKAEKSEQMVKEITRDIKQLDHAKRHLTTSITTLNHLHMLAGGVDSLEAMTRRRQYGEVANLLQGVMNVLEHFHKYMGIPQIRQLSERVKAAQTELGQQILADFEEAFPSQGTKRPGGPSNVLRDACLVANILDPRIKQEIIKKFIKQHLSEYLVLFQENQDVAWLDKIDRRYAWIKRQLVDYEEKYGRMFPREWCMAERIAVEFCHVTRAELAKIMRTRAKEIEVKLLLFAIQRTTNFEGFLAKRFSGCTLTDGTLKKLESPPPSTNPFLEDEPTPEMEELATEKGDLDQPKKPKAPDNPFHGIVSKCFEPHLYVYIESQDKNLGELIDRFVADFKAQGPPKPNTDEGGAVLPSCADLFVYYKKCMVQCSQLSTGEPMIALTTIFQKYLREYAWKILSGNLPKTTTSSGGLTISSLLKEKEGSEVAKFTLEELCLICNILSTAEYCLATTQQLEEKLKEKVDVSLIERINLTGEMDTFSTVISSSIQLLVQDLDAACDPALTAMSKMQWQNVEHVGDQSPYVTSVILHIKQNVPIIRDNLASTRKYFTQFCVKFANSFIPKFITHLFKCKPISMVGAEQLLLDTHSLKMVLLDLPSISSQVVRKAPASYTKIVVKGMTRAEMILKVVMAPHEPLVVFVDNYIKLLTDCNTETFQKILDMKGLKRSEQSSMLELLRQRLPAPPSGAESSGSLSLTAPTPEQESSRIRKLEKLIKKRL
UniProt Q9UK41, sequence (Q9UK41 whole entry, looked up): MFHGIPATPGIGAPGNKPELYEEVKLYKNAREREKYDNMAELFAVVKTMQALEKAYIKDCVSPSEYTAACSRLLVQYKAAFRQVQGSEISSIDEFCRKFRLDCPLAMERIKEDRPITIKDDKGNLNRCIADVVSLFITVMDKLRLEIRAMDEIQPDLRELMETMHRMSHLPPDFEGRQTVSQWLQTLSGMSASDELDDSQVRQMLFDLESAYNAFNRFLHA
UniProt O15213, sequence (O15213 whole entry, looked up): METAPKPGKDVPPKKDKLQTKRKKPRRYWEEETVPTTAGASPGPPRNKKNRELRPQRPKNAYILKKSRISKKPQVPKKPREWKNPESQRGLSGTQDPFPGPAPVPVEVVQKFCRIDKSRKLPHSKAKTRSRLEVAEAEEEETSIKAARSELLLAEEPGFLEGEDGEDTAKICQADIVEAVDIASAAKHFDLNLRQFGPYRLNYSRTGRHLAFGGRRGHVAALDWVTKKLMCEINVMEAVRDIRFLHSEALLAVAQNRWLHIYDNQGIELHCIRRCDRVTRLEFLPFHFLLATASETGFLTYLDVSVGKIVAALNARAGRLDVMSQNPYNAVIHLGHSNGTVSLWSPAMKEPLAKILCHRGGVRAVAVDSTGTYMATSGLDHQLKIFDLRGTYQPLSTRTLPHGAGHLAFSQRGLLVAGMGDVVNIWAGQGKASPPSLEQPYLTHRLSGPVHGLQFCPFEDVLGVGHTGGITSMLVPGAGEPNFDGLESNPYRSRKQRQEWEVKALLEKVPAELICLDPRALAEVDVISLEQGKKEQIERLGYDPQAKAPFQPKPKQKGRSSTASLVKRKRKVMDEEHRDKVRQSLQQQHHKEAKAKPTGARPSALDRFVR
UniProt Q6ZXV5, sequence (Q6ZXV5 whole entry, looked up): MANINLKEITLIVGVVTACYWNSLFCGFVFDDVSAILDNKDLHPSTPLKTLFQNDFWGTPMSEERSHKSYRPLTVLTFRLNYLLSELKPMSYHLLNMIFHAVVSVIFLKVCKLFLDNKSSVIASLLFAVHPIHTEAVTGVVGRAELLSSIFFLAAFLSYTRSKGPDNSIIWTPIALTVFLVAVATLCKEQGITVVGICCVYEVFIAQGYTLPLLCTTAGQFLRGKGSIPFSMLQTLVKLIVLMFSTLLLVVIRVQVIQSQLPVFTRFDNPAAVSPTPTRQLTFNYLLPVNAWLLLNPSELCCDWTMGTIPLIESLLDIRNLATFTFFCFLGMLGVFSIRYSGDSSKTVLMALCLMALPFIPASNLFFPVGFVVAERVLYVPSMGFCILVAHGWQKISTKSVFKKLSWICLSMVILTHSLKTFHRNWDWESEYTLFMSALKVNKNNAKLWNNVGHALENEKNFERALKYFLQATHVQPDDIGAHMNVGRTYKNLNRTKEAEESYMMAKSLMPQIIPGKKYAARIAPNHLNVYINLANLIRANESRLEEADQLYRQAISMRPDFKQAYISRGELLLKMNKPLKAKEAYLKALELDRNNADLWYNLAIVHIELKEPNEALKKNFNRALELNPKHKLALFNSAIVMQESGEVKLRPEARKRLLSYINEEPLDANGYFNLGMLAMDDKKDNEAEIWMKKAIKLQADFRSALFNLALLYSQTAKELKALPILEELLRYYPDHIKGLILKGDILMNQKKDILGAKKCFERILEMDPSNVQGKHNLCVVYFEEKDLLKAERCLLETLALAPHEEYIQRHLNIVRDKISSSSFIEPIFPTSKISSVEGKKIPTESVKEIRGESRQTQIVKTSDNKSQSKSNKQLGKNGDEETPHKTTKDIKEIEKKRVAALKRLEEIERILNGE
UniProt P02585, sequence (P02585 whole entry, looked up): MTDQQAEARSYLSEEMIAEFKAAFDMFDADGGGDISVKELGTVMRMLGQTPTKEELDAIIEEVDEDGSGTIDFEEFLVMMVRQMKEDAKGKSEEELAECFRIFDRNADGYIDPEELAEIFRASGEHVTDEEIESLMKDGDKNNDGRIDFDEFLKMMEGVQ

| Target | log2 fold change [1] | log2 fold change [2] | log2 fold change [3] | log2 fold change [4] | log2 fold change [5] | log2 fold change [6] | log2 fold change [7] | log2 fold change [8] | log2 fold change [9] | log2 fold change [10] | log2 fold change [11] | log2 fold change [12] | log2 fold change [13] | log2 fold change [14] | log2 fold change [15] | log2 fold change [16] | log2 fold change [17] | log2 fold change [18] | log2 fold change [19] | log2 fold change [20] |
| --- | --- | --- | --- | --- | --- | --- | --- | --- | --- | --- | --- | --- | --- | --- | --- | --- | --- | --- | --- | --- |
| USP7 (UniProt Q93009) | -0.018 | 0.097 | -0.076 | -0.113 | -0.272 | -0.011 | 0.101 | 0.153 | -0.139 | 0.068 | -0.039 | -0.062 | -0.263 | -0.07 | 0.097 | 0.182 | 0.096 | -0.028 | -0.037 | 0.046 |
| TMEM70 (UniProt Q9BUB7) | -0.141 | 0.026 | 0.028 | -0.003 | -0.094 | 0.018 | 0.06 | 0.023 | -0.02 | 0.017 | -0.058 | -0.125 | -0.162 | -0.137 | 0.005 | 0.031 | 0.047 | 0.019 | -0.045 | -0.003 |
| VPS16 (UniProt Q9H269) | 0.041 | 0.178 | -0.038 | -0.071 | -0.14 | -0.022 | -0.039 | 0.04 | -0.078 | 0.083 | 0.041 | -0.156 | -0.211 | 0.007 | 0.084 | 0.16 | 0.189 | 0.009 | 0.122 | 0 |
| TP53BP1 isoform 2 (UniProt Q12888) | 0.004 | 0.008 | -0.001 | -0.011 | -0.009 | -0.027 | -0.064 | -0.014 | 0.016 | -0.002 | 0.014 | -0.056 | -0.072 | -0.008 | 0.018 | 0.031 | 0.074 | 0.117 | -0.035 | -0.029 |
| VPS28 (UniProt Q9UK41) | -0.017 | -0.021 | -0.153 | -0.063 | -0.209 | -0.019 | 0.01 | 0.006 | -0.051 | 0.046 | -0.059 | -0.079 | -0.177 | -0.055 | 0.064 | 0.052 | 0.122 | 0.058 | -0.001 | -0.012 |
| WDR46 (UniProt O15213) | 0.251 | -0.026 | -0.055 | 0.117 | 0.364 | 0.096 | -0.376 | -0.187 | 0.084 | -0.093 | 0.098 | 0.083 | 0.253 | 0.177 | -0.027 | -0.042 | -0.139 | 0.173 | 0.257 | -0.143 |
| TXNRD1 (UniProt Q16881) | -0.012 | -0.011 | 0.097 | -0.013 | -0.013 | -0.002 | 0.067 | 0.021 | -0.107 | 0.225 (active) | -0.082 | -0.052 | -0.077 | -0.007 | -0.027 | -0.005 | 0.017 | -0.036 | -0.122 | 0.006 |
| TNFRSF10A (UniProt O00220) | -0.044 | -0.051 | 0.061 | -0.055 | -0.015 | 0.058 | -0.082 | -0.005 | -0.054 | -0.05 | -0.097 | -0.019 | 0.06 | 0.029 | -0.202 | -0.178 | -0.011 | 0.028 | -0.069 | -0.07 |
| TMEM189-UBE2V1 (UniProt I3L0A0) | -0.038 | -0.035 | -0.012 | 0.229 (active) | -0.009 | 0.055 | 0.015 | 0.069 | 0.056 | 0.026 | 0.06 | -0.018 | -0.063 | -0.018 | -0.097 | 0.005 | 0.046 | -0.058 | 0.009 | -0.016 |
| TMEM177 (UniProt Q53S58) | -0.123 | 0.054 | -0.001 | -0.005 | -0.045 | 0.023 | -0.019 | 0.016 | 0.004 | 0.026 | -0.014 | -0.008 | -0.043 | 0.347 (active) | -0.021 | -0.048 | 0.068 | -0.019 | 0.048 | -0.042 |
| TMTC3 (UniProt Q6ZXV5) | -0.07 | -0.02 | -0.036 | 0 | -0.055 | 0.015 | -0.051 | 0.061 | -0.018 | 0.011 | -0.028 | -0.113 | -0.135 | -0.097 | -0.046 | 0.025 | 0.005 | 0.025 | -0.037 | -0.089 |
| VTI1B (UniProt Q9UEU0) | -0.064 | -0.177 | 0.013 | 0.015 | -0.011 | 0.027 | 0 | 0.037 | 0.085 | -0.055 | 0.023 | -0.006 | -0.084 | -0.054 | -0.031 | -0.035 | -0.001 | 0.114 | 0.054 | -0.03 |
| TTC4 (UniProt O95801) | 0.036 | 0.116 | -0.034 | -0.094 | -0.137 | 0.003 | 0.019 | 0 | -0.077 | 0.061 | -0.071 | -0.047 | -0.064 | -0.073 | 0.069 | 0.077 | 0.064 | 0.074 | -0.051 | -0.014 |
| VPS53 isoform 4 (UniProt Q5VIR6) | -0.04 | 0.036 | -0.1 | -0.148 | -0.087 | 0.037 | -0.035 | -0.027 | -0.061 | 0.003 | -0.036 | -0.062 | -0.105 | -0.021 | 0.052 | 0.018 | 0.025 | 0.063 | -0.066 | -0.02 |
| USP15 (UniProt Q9Y4E8) | -0.01 | 0.047 | -0.064 | -0.082 | -0.099 | 0.005 | 0.021 | 0.044 | -0.081 | 0.023 | -0.017 | -0.078 | -0.185 | -0.066 | 0.052 | 0.044 | 0.064 | 0.035 | -0.016 | -0.022 |
| TNNC2 (UniProt P02585) | -0.057 | -0.058 | 0.057 | 0.024 | 0.022 | -0.015 | 0.049 | 0.032 | 0.015 | 0.001 | -0.003 | 0.006 | -0.028 | 0.028 | -0.025 | -0.101 | 0.048 | -0.026 | -0.033 | -0.003 |
